HUVEC tox TNFa – toxic to HUVEC cells under TNF alpha stimulation | 0.17% of 93,000 active | cell count reduction, % at 2 µM | HUVEC TNFalpha-stimulated, Hoechst cell count, imaging;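 active = cell count reduction exceeding the screen mean by over 5 SD, scaled to untreated wells per plate, cut at about 78% in these data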;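 also: cells counted after 24 h of TNF alpha exposure following the 1 h pretreatment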
E-sel TNF inh – TNF alpha driven E-selectin expression inhibition | HUVEC TNFa-induced E-selectin immunofluorescence, high content | inhibition, % at 2 µM | 0.71% of 120,000 active;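 active = inhibition above the batch mean plus 3 SD, and confirmed as a hit on visual image review, cut at about 43% in these data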;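 also: 0% = TNF-stimulated DMSO wells and 100% = unstimulated control wells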
VCAM1 TNFa inh – reduces TNF alpha induced VCAM1 expression in HUVEC; HUVEC TNFa-induced VCAM-1 immunofluorescence, high-content imaging; inhibition, % at 2 µM; 0.48% of 95,000 active;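 active = inhibition above the batch mean plus 3 SD, with images confirmed as a hit by eye, cut at about 37% in these data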;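 also: 0% = TNF-stimulated DMSO wells and 100% = unstimulated control wells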
F-actin modifier – modifiers of cytoskeleton assembly; HUVEC TNFa F-actin phalloidin imaging, high content; inhibition, % at 2 µM; 0.18% of 91,000 active; AID 836;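 active = inhibition above the batch mean plus 3 SD and confirmed as a hit by visual image inspection, cut at about 30% in these data, passing the limit was not always enough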
An asterisk follows results filed as active; ? = inconclusive; . = no result shown. Hits are enriched below; roughly 1% of the tested compounds scored in any of these assays.

SMILES	HUVEC tox TNFa	E-sel TNF inh	VCAM1 TNFa inh	F-actin modifier
CCN(CC)CCN1C(=O)C(=O)/C(=C(/O)c2cnn(-c3ccccc3)c2C)C1c1ccc(C)o1 (stereo not given)	7.6	5.1	-10.5	-14.9
C=CCSc1nc2ccccc2n1C(=O)/C=C/c1cc(OC)c(OC)c(OC)c1	9.6	66.5*	92.3*	22.6
Cc1c(NC(=O)CN2CCN(c3ccccc3)CC2)c(=O)n(-c2ccccc2)n1C	12.3	-11.2	14.0	-21.6
C=CCN(c1ccccc1)S(=O)(=O)c1ccc(Cl)c(C(=O)OCC(=O)c2[nH]c(C)c(C(C)=O)c2C)c1	.	-6.1	.	.
COC(=O)c1sccc1NC(=O)c1ccc(Br)s1	0.4	-2.4	52.6*	-4.7
Cc1cc(NC(=O)CSc2nnc(Cc3ccccc3)n2C)no1	-20.2	44.0*	17.1	19.3
Cc1ccc(Nc2c(-c3ccccn3)nc3cccc(C)n23)cc1	.	-3.7	.	.
O=C(Nc1nccs1)c1nc(-c2ccccc2)n(-c2ccccc2)n1	-11.0	43.0*	-6.9	-0.6
Cc1cc(NC(=O)NC(=O)c2cccc(OC(F)(F)C(F)F)c2)n[nH]1	12.0	-13.5	91.4*	-8.2
CCOC(=O)c1ccc(CC2S/C(=C(\C#N)C(C)=O)NC2=O)cc1 (stereo not given)	-16.3	4.1	10.6	-5.7
Cc1cccc(OCCN2CSC(=S)N(C)C2)c1	13.9	.	42.7*	4.0
CCCCS(=O)(=O)/C=C\C1C2C=CC(C2)C1S(=O)(=O)CCCC (stereo not given)	49.0	-18.1	17.4	-29.5
CC(=O)OCCOc1nc(N(C)C)nc(N(C)C)n1	8.9	.	-16.2	-9.5
NC(=O)Cc1ccc(C(=O)c2ccc(Cl)cc2)s1	.	-9.7	.	.
COC(=O)c1ccc(-n2nnnc2SCC(=O)N2CCCCC2)cc1	100.0*	.	?	-14.3
CSc1nc2nccc(-c3ccc(Oc4ccccc4)cc3)n2n1	-42.3	1.1	85.8*	26.8
Cc1cc(C(=O)NC2CCCc3ccccc32)c(C)o1 (stereo not given)	11.3	5.5	5.3	-32.0
Cc1ccc(C(=O)NCC2CCCO2)cc1N1CCCC1=O (stereo not given)	-59.1	66.1*	-33.1	2.1
O=C(COc1ccc([N+](=O)[O-])cc1Cl)NCCc1ccccc1	.	87.7*	.	.
CN(C)S(=O)(=O)c1ccc(NC(=O)COC(=O)C2CC3CCCC(C2)C3=O)cc1 (stereo not given)	.	-8.4	.	.
N#Cc1sc2nc3c(cc2c1N)CCCC3	.	0.3	.	.
COCCn1c(SCC(=O)c2ccc3c(c2)OCCO3)nnc1C(C)C	-6.2	-10.5	14.4	-1.5
c1ccc(Oc2ccc(-c3ccnc4nc(N5CCN(c6ccccc6)CC5)nn34)cc2)cc1	-8.3	52.9*	29.7	21.2
Clc1ccc(-c2nnc3sc(-c4ccc(Br)o4)nn23)cc1	-10.9	12.7	1.3	-5.3
CCc1ccc(N2CC(C(=O)Nc3cccnc3)CC2=O)cc1 (stereo not given)	-9.4	62.6*	3.3	-9.9
SMILES	HUVEC tox TNFa	E-sel TNF inh	VCAM1 TNFa inh	F-actin modifier
O=c1ccc(Oc2nc(N3CCOCC3)nc(N3CCOCC3)n2)nn1-c1ccccc1	89.6*	0.8	98.7*	-13.8
O=C(COC(=O)c1ccc2c(c1)S(=O)(=O)N=C1CCCCCN12)NCCc1ccc(F)cc1	.	-47.9	.	.
COc1cc(C(=O)Nc2c(C)cc(C)cc2C)c(Br)c(OC)c1OC	.	5.4	.	.
CCN(CC)CCNC(=O)CS(=O)Cc1nc(-c2ccccc2Cl)oc1C (stereo not given)	-5.4	70.9*	-12.9	-8.8
C=CCSc1nc2ccccc2n1C(=O)/C=C/c1ccc(OC)c(OC)c1	7.6	-6.7	-7.9	-1.0
C/C(=N\Nc1nc2c(s1)CCCC2)c1ccccc1	13.4	26.1	61.6*	-18.3
NC(=O)[C@@H]1CCCNc2c(I)cc([N+](=O)[O-])cc2C(=O)N[C@@H](CCCN=C(N)N)C(=O)N[C@@H](CCCN=C(N)N)C(=O)N1	.	-23.2	.	.
CCN(CC)C(=O)CSc1nc(OC)cc(=O)[nH]1	.	6.4	.	.
Cc1cc(-n2nc(C)cc2C)nc(NS(=O)(=O)c2ccccc2)n1	.	58.5*	.	.
CCS(=O)(=O)c1ccc2oc(Nc3ccc(C(C)C)cc3)nc2c1	-27.7	64.4*	11.4	.
CC(NC(=O)Nc1cccc([N+](=O)[O-])c1)(C(F)(F)F)C(F)(F)F	5.2	1.4	-1.9	-31.0
Cn1ncc(N=Cc2c(O)ccc3ccccc23)c1C(=O)Nc1cccc(Cl)c1	.	-1.0	.	.
CCC(C)n1c(SCC(=O)NC(=O)Nc2ccc3c(c2)OCCO3)nc2ccccc2c1=O (stereo not given)	-18.5	.	7.0	9.6
COCCNC(=O)CN(Cc1cccs1)C(=O)CCC(=O)Nc1nccs1	.	1.6	.	.
Cc1ccc2[nH]c3c(c2c1)CN(C(=O)CN1CCN(c2cccc(C)c2C)CC1)CC3	-3.1	-10.8	-8.1	0.1
CN1C(=O)S/C(=C/c2ccccc2OCc2ccc(C(=O)O)cc2)C1=O	.	-13.2	.	.
COc1ccc(/C=C/C(=O)Nc2ccc(OC)nc2)cc1	.	-7.2	.	.
COCCCNC(=O)COc1ccc(S(=O)(=O)NCc2ccccc2)cc1Cl	.	91.6*	.	.
CN(C(=O)COC(=O)C1c2ccccc2Oc2ccccc21)C1CCS(=O)(=O)C1 (stereo not given)	-21.2	.	-0.3	-4.7
COc1ccc(NS(=O)(=O)c2ccc3c(c2)CCC(=O)N3)c(OC)c1	-14.3	2.7	-8.6	0.6
CCS(=O)(=O)c1ccc2oc(Nc3cc(C)cc(C)c3)nc2c1	3.4	-12.4	3.8	-11.0
CCc1ccc(CC2S/C(=C(\C#N)C(C)=O)NC2=O)cc1 (stereo not given)	-11.3	50.1*	-6.3	14.8
Cc1cnc(NC(=O)c2ccco2)s1	89.1*	.	6.2	-14.8
COc1ccccc1-n1cnc2cc(NCc3ccco3)ccc21	18.8	-16.9	39.8*	-29.1
COC(=O)c1cc(OC)c(OC)cc1NC(=O)c1oc2ccccc2c1C	-28.4	-6.9	2.7	32.2*
SMILES	HUVEC tox TNFa	E-sel TNF inh	VCAM1 TNFa inh	F-actin modifier
CCOc1ccc(N2CCc3c(C)nc(SC)nc32)cc1	.	-14.9	.	.
Cc1cc(C)n(C(=O)CNC(=O)CCc2ccccc2)n1	-31.8	99.0*	15.4	-15.9
Cc1cccc(NC(=O)CC2SC(=O)N(c3ccccc3)C2=O)c1 (stereo not given)	78.0*	1.9	96.2*	-34.9
CCN(CC)CCCNC(=O)CSc1nc(-c2ccc(F)cc2)cc(C(F)(F)F)n1	.	19.9	.	.
Nc1cccc(-n2nncc2-c2ccc(Cl)cc2)c1	-4.2	65.1*	10.7	-8.7
CCOC(=O)c1cc2c(ccn2C)n1CC(=O)N1CCC(Cc2ccccc2)CC1	.	95.8*	.	.
Cc1cc(OCc2ccc(F)cc2)nc(-c2ccccc2O)n1	79.8*	.	94.8*	-18.3
CCc1ccc(C(=O)COC(=O)c2n[nH]c3ccccc23)cc1	.	-26.8	.	.
COC(=O)c1[nH]c2cc(OC)ccc2c1NC(=O)CN1CCC(C(N)=O)CC1	.	-23.0	.	.
N#CC1=C(N)Oc2ccc3ccc(O)cc3c2C1c1ccsc1 (stereo not given)	.	-23.6	.	.
CN(c1ccccc1)S(=O)(=O)c1ccc(NC(=S)NC(=O)C2CC2)cc1	.	-29.7	.	.
O=C(OCn1ncc(Br)c(Br)c1=O)c1c(F)cccc1F	17.4	23.1	73.8*	26.2
O=C(Nc1ccc(NC(=S)NC(=O)c2ccccc2Cl)cc1)c1cccc(Cl)c1	13.3	18.0	-18.4	-45.8
O=C(Cn1nnc(-c2ccc(Cl)cc2)n1)NCC1CCCCC1	11.8	.	11.7	-5.2
COc1ccc(NC(=S)Nc2ccccc2)cn1	.	-11.0	.	.
Cc1ccc(C2CC(=O)N(c3ccc(F)cc3)C3=C2C(=O)CCC3)cc1 (stereo not given)	13.0	100.0*	3.8	22.6
O=C(c1ccco1)N1c2ccccc2Sc2ccccc21	4.0	-1.5	0.2	-3.9

Screens as filed in PubChem.
